Results reported in PubChem BioAssay (EPA / NIEHS).
Several values for one entry are separate records, joined by “and”; a condition that tells them apart may be missing. Equal values may be shown once. Results filed as inconclusive are left out. Activity calls are given as the source filed them. Rule for the calls: active = hit-call score of the fitted dose curve at least 0.9, where 1 is the maximum; inconclusive = response in the unintended direction; inactive = score below 0.9.

Key:
[1] = target: Estrogen receptor (Homo sapiens) (UniProt P03372); test: NVS_NR_hER: NovaScreen (NVS) Nuclear Receptor Binding Assay for human Estrogen Receptor (ER) (AID 2283348)
In short: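 Cell-free MCF7-derived ER preparation, specific radioligand displaced by test compound, read by scintillation counting 18 h post-dosing. Duplicate single-point 25 uM screen, then concentration-response confirmation; DMSO baseline.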

[2] = target: Estrogen receptor (Homo sapiens) (UniProt P03372); test: OT_ER_ERaERa_1440: Odyssey Thera (OT) 24-hour HEK293T Protein-Complementation Assay for Estrogen Receptor-alpha/-alpha Homodimer (AID 2283349);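 note: hits raise fluorescence above DMSO for agonists and antagonists alike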
In short: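 HEK293T, stable ERα LBD (aa 310-547) homodimer PCA; 24 h compound exposure; mean fluorescence intensity (nuclear for agonists, nuclear plus cytoplasmic for antagonists) vs vehicle; positive fitting direction, DMSO baseline.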

[3] = target: Estrogen receptor (Homo sapiens) (UniProt P03372); test: OT_ER_ERaERa_0480: Odyssey Thera (OT) 8-hour HEK293T Protein-Complementation Assay for Estrogen Receptor-alpha/-alpha Homodimer (AID 2283351);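 note: rise in fluorescence from reassembled reporter fragments on ERα LBD homodimer in nucleus or whole cell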
In short: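 Cells were treated for 8 hours, then imaged on a laser scanning plate cytometer. Complementation of reporter fragments fused to the human ERα ligand-binding domain (residues 310-547) in HEK293T gave fluorescence, and gain of signal over vehicle was fitted.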

[4] = target: T1, Estrogen receptor (Homo sapiens) + Estrogen receptor beta (Homo sapiens) (UniProt P03372+Q92731); test: OT_ER_ERaERb_0480: Odyssey Thera (OT) 8-hour HEK293T Protein-Complementation Assay for Estrogen Receptor-alpha/-beta Heterodimer (AID 2283352)
In short: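 Human HEK293T cells were treated for 8 hours and receptor heterodimerisation was detected through reconstitution of a fluorescent reporter split between ER-alpha and ER-beta ligand-binding domains. Activity was analysed as gain of signal against DMSO.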

[5] = target: T1, Estrogen receptor (Homo sapiens) + Estrogen receptor beta (Homo sapiens); test: OT_ER_ERaERb_1440: Odyssey Thera (OT) 24-hour HEK293T Protein-Complementation Assay for Estrogen Receptor-alpha/-beta Homodimer (AID 2283356);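 note: heteromer of ER alpha and ER beta binding domains; hits raise reporter fluorescence and both agonists and antagonists give an increase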
In short: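 24 h exposure; HEK293T PCA cells with ERα/ERβ LBD fragments; signal rise in nuclear or whole-cell fluorescence over vehicle.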

[6] = target: Estrogen receptor beta (Homo sapiens) (UniProt Q92731); test: OT_ER_ERbERb_0480: Odyssey Thera (OT) 8-hour HEK293T Protein-Complementation Assay for Estrogen Receptor-beta/-beta Homodimer (AID 2283357);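 note: active means signal gain over DMSO baseline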
In short: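 ER-beta LBD homodimer PCA stably expressed in HEK293T; 8 h compound exposure, then formaldehyde fixation and Draq5 staining. Gain in nuclear/cytoplasmic fluorescence intensity versus DMSO vehicle, read on laser scanning cytometer.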

[7] = target: Androgen Receptor/SRC-1 Co-activator, AR (gene 367) (UniProt P10275); test: OT_AR_ARSRC1_0960: Odyssey Thera (OT) 16-hour HEK293T Protein-Complementation Assay for Androgen Receptor/SRC-1 Co-activator (AID 2283353);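 note: actives raise the signal above DMSO so potency reflects increased AR and SRC-1 complex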
In short: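 Stable HEK293T line carries AR and SRC-1 each linked to a Venus fragment; chemicals are applied for 16 h, cells imaged at two wavelengths, and the 488 nm nucleus/cytoplasm ratio is taken as the signal, rising relative to DMSO.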

[8] = target: Androgen Receptor/SRC-1 Co-activator, AR (gene 367) (UniProt P10275); test: OT_AR_ARSRC1_0480: Odyssey Thera (OT) 8-hour HEK293T Protein-Complementation Assay for Androgen Receptor/SRC-1 Co-activator (AID 2283354);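 note: hits raise the complementation signal above DMSO so AC50 marks enhancers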
In short: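 Reconstituted split-Venus YFP signal from AR–SRC-1 interaction, read by imaging 8 h post-dose in stable HEK293T lines. The 488 nm nucleus-to-cytoplasm ratio (≥400 cells/image) was fitted upward against DMSO.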

[9] = target: human Thyroid Receptor Alpha (TRa), THRA (gene 7067) (UniProt P10827); test: NVS_NR_hTRa_Antagonist: NovaScreen (NVS) Nuclear Receptor Binding Assay for human Thyroid Receptor Alpha Antagonism (TRa) (AID 2283362);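 note: activity is loss of signal relative to DMSO baseline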
In short: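 In this biochemical format, receptor protein is dosed with chemical and read after 1 hour via AlphaLISA. Decreases from the DMSO baseline indicate antagonist activity; screening used 25 uM in duplicate before concentration-response confirmation.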

[10] = test system: guinea pig Dopamine Transporter (DAT), gene 100714898; test: NVS_TR_gDAT: NovaScreen (NVS) Transporter Assay for guinea pig Dopamine Transporter (DAT) (AID 2283369);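 note: active compounds lower bound radioligand signal relative to DMSO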
In short: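 Primary pass: duplicate wells at 25 uM, threshold e.g. 30% inhibition. Follow-up: singleton concentration-response, highest 50 uM. Radioligand binding on guinea pig striatal membranes, 2 h, filtration scintillation detection.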

[11] = target: human Peroxisome Proliferator-activated Receptor alpha (PPARa), PPARA (gene 5465) (UniProt Q07869); test: NVS_NR_hPPARa: NovaScreen (NVS) Nuclear Receptor Binding Assay for human Peroxisome Proliferator-activated Receptor alpha (PPARa) (AID 2283359);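 note: activity means loss of TR-FRET signal versus DMSO baseline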
In short: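 Loss of TR-FRET binding signal relative to DMSO was measured 1 h after chemical addition to extracted receptor protein. Chemicals were first tested in duplicate at 25 uM, and actives were followed up in concentration series.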

[12] = target: Glucocorticoid receptor (Homo sapiens) (UniProt P04150); test: NVS_NR_hGR: NovaScreen (NVS) Nuclear Receptor Binding Assay for human Glucocorticoid Receptor (GR) (AID 2283363);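 note: activity is loss of specific radioligand binding signal relative to DMSO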
In short: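 Compounds first tested in duplicate at 25 uM, actives followed up in concentration series. Binding to extracted GR protein measured as competitive radioligand displacement, filter scintillation read 16 h post-dosing, normalised to DMSO.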

[13] = target: Nuclear receptor subfamily 1 group I member 2 (Homo sapiens) (UniProt O75469); test: NVS_NR_hPXR: NovaScreen (NVS) Nuclear Receptor Binding Assay for human Pregnane X Receptor (PXR) (AID 2283365);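 note: a drop in FRET signal versus DMSO baseline means the compound binds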
In short: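 Read-out: TR-FRET, human PXR, 2 h post-dosing, cell-free. Loss of signal vs DMSO taken as binding activity; 25 uM primary, concentration series secondary.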

[14] = target: rat Androgen Receptor (AR), Ar (gene 24208) (UniProt P15207); test: NVS_NR_rAR: NovaScreen (NVS) Nuclear Receptor Binding Assay for rat Androgen Receptor (AR) (AID 2283366)
In short: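 Actives from a duplicate single-concentration (25 uM) primary run went on to concentration series. Displacement of radioligand was counted by filtration and scintillation, 18 h post-dose, using prostate extracts from testosterone-pretreated rats, with DMSO as baseline.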

[15] = target: guinea pig Sigma Receptor, Non-selective Binding, SIGMAR1 (gene 100135589) (UniProt Q60492); test: NVS_OR_gSIGMA_NonSelective: NovaScreen (NVS) Nuclear Receptor Binding Assay for guinea pig Sigma Receptor, Non-selective Binding (AID 2283367)
In short: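 Guinea pig brain membrane sigma sites were labelled with a radioligand, and bound radioactivity was counted after filtration 1 h post-dose. Compounds were screened at 25 uM in duplicate, then retested as concentration series when active.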

Sequence of Androgen Receptor/SRC-1 Co-activator, AR (gene 367) (P10275 whole entry, looked up, the tested form may be a part): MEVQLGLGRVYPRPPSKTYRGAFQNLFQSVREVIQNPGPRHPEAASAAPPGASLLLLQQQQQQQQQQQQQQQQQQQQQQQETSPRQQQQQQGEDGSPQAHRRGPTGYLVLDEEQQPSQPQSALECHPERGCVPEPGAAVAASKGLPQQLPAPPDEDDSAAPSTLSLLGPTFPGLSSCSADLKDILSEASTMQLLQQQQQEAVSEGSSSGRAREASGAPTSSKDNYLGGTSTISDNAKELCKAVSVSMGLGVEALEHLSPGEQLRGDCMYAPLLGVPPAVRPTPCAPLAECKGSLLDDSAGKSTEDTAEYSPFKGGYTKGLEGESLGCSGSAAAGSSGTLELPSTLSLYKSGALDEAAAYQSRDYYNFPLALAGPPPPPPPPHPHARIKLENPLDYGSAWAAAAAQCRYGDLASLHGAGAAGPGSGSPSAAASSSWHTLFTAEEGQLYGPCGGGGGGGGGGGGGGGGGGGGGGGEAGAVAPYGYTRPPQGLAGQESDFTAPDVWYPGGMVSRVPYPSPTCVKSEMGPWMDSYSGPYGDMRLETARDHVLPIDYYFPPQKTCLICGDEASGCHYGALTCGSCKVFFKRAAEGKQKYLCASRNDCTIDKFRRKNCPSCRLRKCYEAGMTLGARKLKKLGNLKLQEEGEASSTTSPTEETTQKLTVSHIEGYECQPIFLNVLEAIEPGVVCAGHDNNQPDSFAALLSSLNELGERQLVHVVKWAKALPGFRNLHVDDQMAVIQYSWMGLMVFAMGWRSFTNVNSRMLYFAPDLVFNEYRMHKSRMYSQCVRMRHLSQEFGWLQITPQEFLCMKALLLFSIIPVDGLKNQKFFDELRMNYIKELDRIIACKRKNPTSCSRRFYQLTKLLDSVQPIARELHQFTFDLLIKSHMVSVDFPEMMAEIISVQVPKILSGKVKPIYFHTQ
T1 sequence (P03372 whole entry, looked up, the tested form may be a part): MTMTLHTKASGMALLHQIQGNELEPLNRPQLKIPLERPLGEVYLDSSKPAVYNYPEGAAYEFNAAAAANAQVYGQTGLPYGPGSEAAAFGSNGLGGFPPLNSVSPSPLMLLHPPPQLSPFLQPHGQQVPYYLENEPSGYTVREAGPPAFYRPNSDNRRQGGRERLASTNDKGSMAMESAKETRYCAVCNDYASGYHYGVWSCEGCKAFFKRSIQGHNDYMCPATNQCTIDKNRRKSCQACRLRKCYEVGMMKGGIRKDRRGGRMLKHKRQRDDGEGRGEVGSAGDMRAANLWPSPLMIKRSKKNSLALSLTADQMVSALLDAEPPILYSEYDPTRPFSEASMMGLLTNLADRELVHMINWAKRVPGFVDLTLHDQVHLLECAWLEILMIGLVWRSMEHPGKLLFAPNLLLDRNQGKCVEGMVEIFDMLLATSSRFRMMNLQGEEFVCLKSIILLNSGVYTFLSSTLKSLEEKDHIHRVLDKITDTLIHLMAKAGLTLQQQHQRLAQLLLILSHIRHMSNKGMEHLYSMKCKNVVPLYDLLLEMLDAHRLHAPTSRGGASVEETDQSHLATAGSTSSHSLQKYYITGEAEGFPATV
T1 sequence (Q92731 whole entry, looked up, the tested form may be a part): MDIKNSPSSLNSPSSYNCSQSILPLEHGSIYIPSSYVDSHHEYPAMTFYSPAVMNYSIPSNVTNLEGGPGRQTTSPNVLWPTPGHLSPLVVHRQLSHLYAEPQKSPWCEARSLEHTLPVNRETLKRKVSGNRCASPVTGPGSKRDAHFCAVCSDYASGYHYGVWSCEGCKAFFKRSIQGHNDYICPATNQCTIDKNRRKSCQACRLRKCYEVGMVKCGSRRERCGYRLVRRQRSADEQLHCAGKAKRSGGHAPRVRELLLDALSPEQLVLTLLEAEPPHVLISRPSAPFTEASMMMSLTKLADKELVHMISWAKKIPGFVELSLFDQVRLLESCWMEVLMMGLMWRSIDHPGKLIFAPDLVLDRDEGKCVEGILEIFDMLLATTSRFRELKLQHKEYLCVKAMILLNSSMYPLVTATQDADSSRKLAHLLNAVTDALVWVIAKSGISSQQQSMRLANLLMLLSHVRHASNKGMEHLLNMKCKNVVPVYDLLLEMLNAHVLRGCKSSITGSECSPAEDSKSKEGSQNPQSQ
Sequence of Estrogen receptor (Homo sapiens) (P03372 whole entry, looked up, the tested form may be a part): as the sequence (P03372 whole entry, looked up, the tested form may be a part) above
Sequence of Estrogen receptor beta (Homo sapiens) (Q92731 whole entry, looked up, the tested form may be a part): as the sequence (Q92731 whole entry, looked up, the tested form may be a part) above
Sequence of Glucocorticoid receptor (Homo sapiens) (P04150 whole entry, looked up): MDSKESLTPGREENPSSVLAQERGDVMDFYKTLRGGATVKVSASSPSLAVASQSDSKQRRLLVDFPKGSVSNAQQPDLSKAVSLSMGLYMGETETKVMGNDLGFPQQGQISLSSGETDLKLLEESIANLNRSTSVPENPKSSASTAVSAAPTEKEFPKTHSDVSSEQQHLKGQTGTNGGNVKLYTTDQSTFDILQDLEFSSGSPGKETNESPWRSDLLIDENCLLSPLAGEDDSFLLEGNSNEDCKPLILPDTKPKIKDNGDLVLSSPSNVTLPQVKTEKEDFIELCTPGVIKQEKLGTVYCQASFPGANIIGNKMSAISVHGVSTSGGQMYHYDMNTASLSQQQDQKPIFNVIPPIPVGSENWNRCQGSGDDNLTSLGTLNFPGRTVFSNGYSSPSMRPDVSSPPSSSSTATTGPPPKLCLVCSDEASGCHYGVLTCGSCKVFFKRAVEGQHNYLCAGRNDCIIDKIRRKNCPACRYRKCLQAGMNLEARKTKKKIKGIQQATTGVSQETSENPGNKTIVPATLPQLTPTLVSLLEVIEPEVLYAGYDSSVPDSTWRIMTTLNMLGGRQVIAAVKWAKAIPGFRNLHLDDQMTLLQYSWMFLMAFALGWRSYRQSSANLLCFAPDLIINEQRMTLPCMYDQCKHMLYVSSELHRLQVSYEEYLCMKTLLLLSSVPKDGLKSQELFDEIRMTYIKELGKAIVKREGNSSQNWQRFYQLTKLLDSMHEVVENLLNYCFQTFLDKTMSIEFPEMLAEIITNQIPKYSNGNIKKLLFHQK
Sequence of human Peroxisome Proliferator-activated Receptor alpha (PPARa), PPARA (gene 5465) (Q07869 whole entry, looked up): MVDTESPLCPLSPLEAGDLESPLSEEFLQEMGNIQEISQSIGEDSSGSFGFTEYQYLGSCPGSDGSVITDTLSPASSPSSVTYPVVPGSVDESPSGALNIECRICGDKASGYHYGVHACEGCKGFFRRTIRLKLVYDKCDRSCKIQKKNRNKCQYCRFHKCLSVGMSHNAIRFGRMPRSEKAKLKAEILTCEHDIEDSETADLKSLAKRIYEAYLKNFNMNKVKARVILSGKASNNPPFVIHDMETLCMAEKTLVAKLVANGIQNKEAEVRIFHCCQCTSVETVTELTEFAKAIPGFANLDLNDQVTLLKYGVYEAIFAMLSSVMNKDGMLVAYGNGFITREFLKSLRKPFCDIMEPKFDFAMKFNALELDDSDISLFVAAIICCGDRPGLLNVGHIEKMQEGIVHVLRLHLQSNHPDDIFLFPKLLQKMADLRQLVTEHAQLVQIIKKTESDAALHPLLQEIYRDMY
Sequence of Nuclear receptor subfamily 1 group I member 2 (Homo sapiens) (O75469 whole entry, looked up): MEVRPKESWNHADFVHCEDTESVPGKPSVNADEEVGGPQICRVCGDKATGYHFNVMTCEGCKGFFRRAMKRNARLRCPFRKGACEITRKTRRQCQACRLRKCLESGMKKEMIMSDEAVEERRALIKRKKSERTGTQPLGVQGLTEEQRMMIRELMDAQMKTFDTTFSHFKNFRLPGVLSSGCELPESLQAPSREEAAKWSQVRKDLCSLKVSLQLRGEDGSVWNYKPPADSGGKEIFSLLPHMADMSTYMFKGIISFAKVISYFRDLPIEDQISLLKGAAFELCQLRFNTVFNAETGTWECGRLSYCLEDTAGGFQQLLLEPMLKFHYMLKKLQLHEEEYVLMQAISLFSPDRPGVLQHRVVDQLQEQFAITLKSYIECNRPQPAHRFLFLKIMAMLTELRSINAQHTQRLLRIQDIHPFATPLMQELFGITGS
Sequence of guinea pig Sigma Receptor, Non-selective Binding, SIGMAR1 (gene 100135589) (Q60492 whole entry, looked up): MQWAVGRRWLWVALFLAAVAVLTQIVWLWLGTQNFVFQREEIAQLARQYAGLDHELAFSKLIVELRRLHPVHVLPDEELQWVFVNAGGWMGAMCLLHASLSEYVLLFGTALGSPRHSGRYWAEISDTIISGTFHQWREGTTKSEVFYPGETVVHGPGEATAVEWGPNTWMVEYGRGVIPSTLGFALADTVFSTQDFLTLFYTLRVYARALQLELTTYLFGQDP
Sequence of human Thyroid Receptor Alpha (TRa), THRA (gene 7067) (P10827 whole entry, looked up): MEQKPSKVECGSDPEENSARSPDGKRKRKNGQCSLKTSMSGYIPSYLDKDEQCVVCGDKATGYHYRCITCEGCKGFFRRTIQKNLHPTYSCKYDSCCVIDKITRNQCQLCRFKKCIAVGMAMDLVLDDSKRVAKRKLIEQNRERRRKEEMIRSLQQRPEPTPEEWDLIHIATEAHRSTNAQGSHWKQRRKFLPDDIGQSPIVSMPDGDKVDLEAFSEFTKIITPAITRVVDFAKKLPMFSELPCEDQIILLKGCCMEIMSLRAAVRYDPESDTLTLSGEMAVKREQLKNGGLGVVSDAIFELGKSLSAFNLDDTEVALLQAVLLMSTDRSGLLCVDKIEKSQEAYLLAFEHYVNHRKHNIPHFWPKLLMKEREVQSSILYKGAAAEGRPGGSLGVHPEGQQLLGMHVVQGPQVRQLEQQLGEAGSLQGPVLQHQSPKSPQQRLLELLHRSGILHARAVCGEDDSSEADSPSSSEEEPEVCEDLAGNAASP

SMILES: NCc1cccc(CN)c1
- outcome [1]: inactive
- outcome [2]: inactive
- outcome [3]: inactive
- outcome [4]: inactive
- outcome [5]: inactive
- outcome [6]: inactive

SMILES: COc1cc([N+](=O)[O-])ccc1N
- outcome [2]: inactive
- outcome [3]: inactive
- outcome [4]: inactive
- outcome [7]: inactive
- outcome [8]: inactive
- outcome [5]: inactive
- outcome [6]: inactive

SMILES: Oc1c(Cl)cc(Cl)cc1Sc1cc(Cl)cc(Cl)c1O
- outcome [1]: inactive

SMILES: NNc1nc(-c2ccc([N+](=O)[O-])cc2)cs1
- outcome [1]: inactive

SMILES: O=C(O)c1cccc(C(=O)O)n1
- outcome [2]: inactive
- outcome [3]: inactive
- outcome [4]: inactive
- outcome [5]: inactive
- AC50 [9]: 28.1 µM (active)

SMILES: O=C(Nc1cccc([N+](=O)[O-])c1)c1cc2ccccc2cc1O
- outcome [1]: inactive

SMILES: CCCCc1oc2ccccc2c1C(=O)c1cc(I)c(OCCN(CC)CC)c(I)c1
- outcome [2]: inactive
- outcome [3]: inactive
- outcome [4]: inactive
- outcome [6]: inactive
- AC50 [10]: 17.8 µM (active)

SMILES: C=CC(=O)OCC(CO)(COCC(COC(=O)C=C)(COC(=O)C=C)COC(=O)C=C)COC(=O)C=C
- outcome [1]: inactive

SMILES: CCCCc1ccc2ccccc2c1S(=O)(=O)O
- outcome [2]: inactive
- outcome [3]: inactive
- outcome [4]: inactive
- outcome [7]: inactive
- outcome [8]: inactive
- outcome [5]: inactive
- outcome [6]: inactive
- outcome [11]: inactive
- AC50 [12]: 7.95 µM (active)
- AC50 [13]: 4.06 µM (active)

SMILES: Cc1cc(Cc2cc(C)cc(C(C)(C)C)c2O)c(O)c(C(C)(C)C)c1
- outcome [1]: inactive
- outcome [2]: inactive
- outcome [3]: inactive
- outcome [5]: inactive
- outcome [6]: inactive

SMILES: NC(=NCCCCCCN=C(N)/N=C(\N)Nc1ccc(Cl)cc1)/N=C(\N)Nc1ccc(Cl)cc1
- AC50 [1]: 9.07 µM (active) and 13.5 µM (active) and 19.2 µM (active)
- outcome [2]: inactive
- outcome [3]: inactive
- AC50 [7]: 9.58 µM (active)
- outcome [8]: inactive
- AC50 [11]: 0.178 µM (active)
- AC50 [12]: 3.08 µM (active)
- outcome [13]: inactive
- AC50 [14]: 15.4 µM (active)
- AC50 [15]: 23.1 µM (active)
- AC50 [10]: 0.868 µM (active)

SMILES: CCCCCCCCCCCCCC[n+]1ccccc1
- outcome [1]: inactive

SMILES: Oc1ccc(Cc2ccccc2O)cc1
- outcome [1]: inactive

SMILES: CCCCCCOC(=O)c1ccc(O)cc1
- AC50 [1]: 5.86 µM (active)

SMILES: CC1=CC(=O)c2ccccc2C1=O
- outcome [1]: inactive

SMILES: O=C(Nc1ccc(Cl)c(Cl)c1)c1cc(Cl)cc(Cl)c1O
- AC50 [1]: 25 µM (active)

SMILES: Nc1cc(Cl)c(-c2cc(Cl)c(N)cc2Cl)cc1Cl
- AC50 [1]: 0.0384 µM (active)

SMILES: CCc1ccccc1O
- outcome [1]: inactive
- outcome [2]: inactive
- outcome [3]: inactive
- outcome [4]: inactive
- outcome [5]: inactive
- outcome [6]: inactive

SMILES: CN(C)CCOC(c1ccccc1)c1ccccc1
- outcome [2]: inactive
- outcome [3]: inactive
- outcome [4]: inactive
- outcome [7]: inactive
- outcome [8]: inactive
- outcome [5]: inactive
- AC50 [10]: 6.23 µM (active)

SMILES: c1ccc(CNc2ncnc3c2ncn3C2CCCCO2)cc1 (stereo not drawn)
- outcome [1]: inactive
